# Counter-ions that a name gives are not always drawn. ± gives the standard deviation.
# Test system: Danio rerio Tg(wt1b:EGFP) embryo, pronephros
# Experiment: glomerular separation, fold change vs DMSO control; higher = glomeruli further apart (abnormal)
# Conditions: 25 µM; exposure: 24-48 hpf
# In short: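 In HEPES-buffered E3 with 0.003% PTU and 0.5% DMSO, dechorionated Tg(wt1b:EGFP) zebrafish embryos were exposed to 25 μM compound from 24 to 48 hpf at 28.5°C. Pronephroi were then imaged dorsally at 470 nm in 10 z-slices, in 96-well plates filled with agarose. On maximum projections, a Fiji macro turned 16 manually placed reference points into distances and angles, and values more than 2 SD from the feature mean were excluded. Features are fold changes relative to the mean of DMSO-treated embryos from the same day.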
row,Structure (SMILES),glomerular separation
1,CC(C)NC[C@H](O)COc1ccc(CC(N)=O)cc1 [(S)-(-)-Atenolol],0.84 ± 0.24
2,COc1cc(C(=O)NS(=O)(=O)c2ccccc2C)ccc1Cc1cn(C)c2ccc(NC(=O)OC3CCCC3)cc12 [Zafirlukast],0.957 ± 0.46
3,CS(=O)(=O)c1ccc([C@@H](O)[C@@H](CF)NC(=O)C(Cl)Cl)cc1 [Florfenicol],1.03 ± 0.47
4,CC(=O)OCC(=O)[C@@]12N=C(C)O[C@@H]1C[C@H]1[C@@H]3CCC4=CC(=O)C=C[C@]4(C)[C@H]3[C@@H](O)C[C@@]12C [Deflazacort],1.15 ± 0.41
5,CCC(C)(C)c1ccc(CC(C)CN2C[C@@H](C)O[C@@H](C)C2)cc1 (stereo not given in full) [Amorolfine hydrochloride],0.874 ± 0.48
6,O=C(O)CN(CCN(CC(=O)O)CC(=O)O)CCN(CC(=O)O)CC(=O)O [Pentetic acid],1.23 ± 0.47
7,CC(=O)Nc1nnc(S(N)(=O)=O)s1 [Acetazolamide],0.751 ± 0.2
8,CN(C(=O)CN(CCO)CC(=O)N(C)C(C)(C)Cc1ccccc1)C(C)(C)Cc1ccccc1 [Oxethazaine],0.855 ± 0.18
9,CN(C)CCC(c1ccc(Br)cc1)c1ccccn1 (stereo not given) [Brompheniramine maleate],0.985 ± 0.22
10,CC(C)c1nc(CN(C)C(=O)N[C@H](C(=O)N[C@@H](Cc2ccccc2)C[C@H](O)[C@H](Cc2ccccc2)NC(=O)OCc2cncs2)C(C)C)cs1 [Ritonavir],1.18 ± 0.61
11,NC(=O)c1ncn([C@@H]2O[C@H](CO)[C@@H](O)[C@H]2O)n1 [Ribavirin],0.913 ± 0.3
12,CN1CCN2c3ncccc3Cc3ccccc3C2C1 (stereo not given) [Mirtazapine],0.964 ± 0.35
13,NC(=O)N/N=C/c1ccc([N+](=O)[O-])o1 [Nitrofural],0.881 ± 0.24
14,O=C(O)c1cc(=O)c2c(OCC(O)COc3cccc4oc(C(=O)O)cc(=O)c34)cccc2o1 [Cromolyn disodium salt],0.753 ± 0.22
15,O=C(CCCN1CCN(c2ccccn2)CC1)c1ccc(F)cc1 [Azaperone],1.11 ± 0.43
16,CCCCNc1ccc(C(=O)OCCOCCOCCOCCOCCOCCOCCOCCOCCOC)cc1 [Benzonatate],1.12 ± 0.54
17,CCCc1ncc(C[n+]2ccccc2C)c(N)n1 [Amprolium hydrochloride],1.14 ± 0.19
18,CC(C)NC(=N)NC(=N)Nc1ccc(Cl)cc1 [Proguanil hydrochloride],1.2 ± 0.52
19,CO[C@H]1/C=C/O[C@@]2(C)Oc3c(C)c(O)c4c(O)c(c(/C=N/N5CCN(C6CCCC6)CC5)c(O)c4c3C2=O)NC(=O)/C(C)=C\C=C\[C@H](C)[C@H](O)[C@@H](C)[C@@H](O)[C@@H](C)[C@H](OC(C)=O)[C@@H]1C [Rifapentine],0.895 ± 0.2
20,NCC[C@H](O)C(=O)N[C@@H]1C[C@H](N)[C@@H](O[C@H]2O[C@H](CN)[C@@H](O)[C@H](O)[C@H]2O)[C@H](O)[C@H]1O[C@H]1O[C@H](CO)[C@@H](O)[C@H](N)[C@H]1O [Amikacin hydrate],1.13 ± 0.48

row,Structure (SMILES),glomerular separation
1,CNCCC(Oc1ccccc1OC)c1ccccc1 (stereo not given) [Nisoxetine hydrochloride],0.972 ± 0.43
2,N[C@@H]1CCCCN(c2c(F)cc3c(=O)c(C(=O)O)cn(C4CC4)c3c2Cl)C1 [Besifloxacin hydrochloride],0.997 ± 0.35
3,Cn1c(=O)c2c(ncn2C)n(C)c1=O [Caffeine],0.852 ± 0.19
4,O=c1[nH]cnc2c1ncn2[C@H]1CC[C@@H](CO)O1 [Didanosine],1.24 ± 0.56
5,O=C(O)Cc1ccccc1Nc1c(Cl)cccc1Cl [Diclofenac sodium],3.78 ± 1.9
6,COc1ccc2cc(CCC(C)=O)ccc2c1 [Nabumetone],1.26 ± 0.44
7,Cc1ncc([N+](=O)[O-])n1CCO [Metronidazole],1.1 ± 0.31
8,CN(C)CCC=C1c2ccccc2C=Cc2ccccc21 [Cyclobenzaprine hydrochloride],1.02 ± 0.31
9,CCN(CC)CCOC(=O)C(c1ccccc1)c1ccccc1 [Adiphenine hydrochloride],1.14 ± 0.47
10,Nc1nc(=O)c2c([nH]1)NC[C@@H](CNc1ccc(C(=O)N[C@@H](CCC(=O)O)C(=O)O)cc1)N2C=O [Folinic acid calcium salt],0.989 ± 0.3
11,NC(=O)N1c2ccccc2CC(=O)c2ccccc21 [Oxcarbazepine],0.94 ± 0.28
12,CC(=O)OCC(=O)[C@@]12OC3(CCCC3)O[C@@H]1C[C@H]1[C@@H]3CCC4=CC(=O)C=C[C@]4(C)[C@@]3(F)[C@@H](O)C[C@@]12C [Amcinonide],1.06 ± 0.48
13,CC(=O)O[C@]1(C(C)=O)CC[C@H]2[C@@H]3C=C(C)C4=CC(=O)CC[C@@H]4[C@H]3CC[C@@]21C [Nomegestrol acetate],1.02 ± 0.29
14,CC1=Nc2ccc(Cl)cc2S(=O)(=O)N1 [Diazoxide],0.743 ± 0.26
15,O=C1NCCN1CCN1CCC(c2cn(-c3ccc(F)cc3)c3ccc(Cl)cc23)CC1 [Sertindole],1.45 ± 0.59
16,O=C1NCC2(CCN(CCc3ccccc3)CC2)O1 [Fenspiride hydrochloride],1.24 ± 0.7
17,CC(C)Oc1ccc2c(=O)c(-c3ccccc3)coc2c1 [Ipriflavone],0.901 ± 0.33
18,Nc1c2c(nc3ccccc13)CCCC2 [Tacrine hydrochloride],1.09 ± 0.33
19,COc1ccccc1N1CCN(CCCNc2cc(=O)n(C)c(=O)n2C)CC1 [Urapidil hydrochloride],1.09 ± 0.36
20,O=C(N/N=C/c1ccc([N+](=O)[O-])o1)c1ccc(O)cc1 [Nifuroxazide],0.916 ± 0.47

# Reference: the supplement of paper PMC7366291
